In all, about 69,000 compounds went through this assay and about 8,600 (12%) showed an effect of 50% or more. This is one part of a sample in which strong results are shown more often than they occur.

For this assay, the system named is Plasmodium berghei. Kind of assay: Screen against P. berghei liver stage (PbLuc), transformed with Luciferase, at 10uM. It is filed as functional, HepG2. The following applies: tested at 10 uM.
Regarding `COc1cc(N2CCCC(CO)(Cc3ccccc3F)C2)ncn1` (centres undefined), the INHIBITION turned out to be 84.9%.

Turning to `Cc1ncsc1C(=O)N(C)Cc1ccsc1`, the INHIBITION is recorded as -23.955%. As for `CCN(C)C[C@@H]1CN(C(=O)c2cc(-c3ccc(F)cc3)n[nH]2)C[C@@H]1CO`, the figure is 43.9%. In the case of `Cc1noc(C)c1CCC(=O)N1CCCN(C)CC1`, the INHIBITION is listed as 1.7%. As for `NC(=O)NC(CC(=O)NCCc1cccc(F)c1)c1ccccc1` (centres undefined), the figure is 20.5%; as for `CCN1CCN(S(=O)(=O)c2cc(C)c(C)cc2Br)CC1`, 66.5%; as for `O=C(CSc1nnc(N2CCNCC2)s1)Nc1ccccc1`, 59.2%. On to `COc1cc(NC2CCCN(c3ncccc3C#N)C2)cc(OC)c1` (centres undefined), for which the INHIBITION came to 42.1%. As for `CCN(CC)C(=O)CNC(=O)N1CCC(c2ccccc2)C1` (centres undefined), the figure is 43.7%; as for `Cc1noc(C(C)N2CCN(Cc3nnc(C4CC4)o3)CC2)n1` (centres undefined), -19.6%. In the case of `COc1ccccc1Oc1ncccc1CNC(=O)C1COC(=O)N1` (centres undefined), the INHIBITION came out at 41.3%. Consider `COc1ncccc1CNC(=O)N1CCCC1c1ccsc1` (centres undefined), for which the INHIBITION is listed as -24.2%. In the case of `O=C(Nc1cnc2n1CCCC2)C1CCNCC1`, the INHIBITION is 18.7%. As for `COCC(=O)N1CCc2nc(C(=O)Nc3cccnc3)sc2CC1`, the INHIBITION is -52.3%.

Turning to `CCN1CCN(S(=O)(=O)c2ccc(Cc3cc(C)n[nH]c3=O)cc2)CC1`, the INHIBITION was 9.96%.

Consider `CCN1CCC(NC(=O)Cc2csc(C(C)(C)C)n2)CC1`, for which the INHIBITION came to 50.5%. The same measure for `CN1CCc2c(C#N)c(NCCCO)n3cnnc3c2C1`: 32.5%; for `COCC(=O)N(Cc1ccc2cc[nH]c2c1)C1CC1`: 10.9%. The same measure for `COc1ccc(C(=O)C2CCCN(Cc3ccncc3)C2)cc1OC` (centres undefined): 63%; for `O=C1CCC2(CCOC2)CN1Cc1nc2ccc(Cl)cc2[nH]1` (centres undefined): 27.9%; for `O=C(Nc1ccccc1)N1C[C@@H]2CC[C@H]1CN(Cc1ccccc1)C2`: 32.5%.

Take `NC(=O)CN1CCCC(C(=O)N2CCC(O)(c3ccccc3)CC2)C1` (centres undefined): the INHIBITION was 58.3%. As for `COc1ccc(CN2CCc3[nH]nc(C(=O)N(C)C)c3C2)cc1`, the INHIBITION is 21.1%. As for `CCC(C(=O)Nc1ccc2cn(CC)nc2c1)N1CCCC1=O` (centres undefined), the INHIBITION is 54.5%. In the case of `CN(C)C(=O)N1CCC2(CC1)CN(CC1CC1)CC21CCNC1=O` (centres undefined), the INHIBITION is recorded as -63.9%.

As for `Cn1ccnc1-c1cccc(NC(=O)NCCCO)c1`, the INHIBITION came out at 10%. As to `Cc1nn(C)c(N2CCOCC2)c1CNC1CCN(C2CC2)CC1`, the INHIBITION is recorded as -21.7%.

In the case of `CCN1CCN(S(=O)(=O)c2cc(C)c(Cl)cc2Cl)CC1`, the INHIBITION turned out to be 43.5%. The same measure for `NC(=O)C(c1ccc(F)cc1)N1CCN(CCO)CC1` (centres undefined): 56.9%; for `Cc1cc(C)c(C(=O)N[C@H](C(N)=O)c2ccccc2)c(=O)[nH]1`: -31.4%.

On to `CCn1ncc2c1C(COCC1CC1)CN(C(=O)c1ccncn1)C2` (centres undefined), for which the INHIBITION is on record as 26.4%.

As for `CNc1nc(C(=O)N2CCN(c3ccc(Cl)c(Cl)c3)CC2)cs1`, the INHIBITION came out at 86.6%. As for `Fc1ccccc1-c1noc2c1CN(CCN1CCOCC1)CC2`, the figure is 34.5%. `Cn1ncc2c1C(COCC1CC1)N(C(=O)c1ccncn1)CC2` (centres undefined): the INHIBITION is on record as 47.4%. On to `Cc1cc(CN2CCN(C(=O)NCc3ccco3)CC2)no1`, for which the INHIBITION came out at 31.2%. Take `Cc1cnc(CNC(=O)N(CCCO)C2CCc3ccccc32)s1` (centres undefined): the INHIBITION is reported as 38.5%. On to `c1ccc(OCCCNCCn2cccn2)cc1`, for which the INHIBITION was 38.7%. The same measure for `CC(C)(C)c1oc(C(N)=O)cc1CN1CCCCC1CN1CCOCC1` (centres undefined): 48.5%; for `CC(C)(C)c1oc(C(N)=O)cc1CN1CCCCC(N)C1` (centres undefined): 51.8%. For `CC[C@H](C)[C@@H](CO)NC(C)Cc1ccc(C)cc1` (some centres undefined), the INHIBITION is reported as 41.7%.

On to `Cc1noc(C)c1S(=O)(=O)N1CCC(n2cccn2)CC1`, for which the INHIBITION is -25.4%.

Turning to `N#CC1(c2ccccc2)CCN(C(=O)C2CCCN(C(N)=O)C2)CC1` (centres undefined), the INHIBITION is on record as 30.5%. As for `Cc1cc(-c2cc(N)c(=O)n(CC(=O)NC3CCCCC3)n2)c(C)o1`, the figure is 13.835%; as for `Cc1ccc(N2CCC3(CN(CCO)CCC3(F)F)C2)nn1` (centres undefined), 39.5%. For the compound `O[C@@H]1CN(c2nc3ccccc3o2)CC[C@H]1c1ccc2c(c1)OCO2`, the INHIBITION amounted to 39.3%. Take `O=C1CCC2(CCOC2)CN1CCCOc1cccnc1` (centres undefined): the INHIBITION worked out at -0.897%. The same measure for `O=C(NC1CCCCC1)N1CCC(n2cc(-c3ccccn3)nn2)CC1`: 83.5%; for `CN(C)C(C(=O)N1CCC(c2ncc[nH]2)CC1)c1ccc2c(c1)OCO2` (centres undefined): 14.3%; for `Cc1nccn1C1CCCN(C(=O)c2cccc(S(C)(=O)=O)c2)C1` (centres undefined): 19.5%. The same measure for `CCOC(=O)[C@]12CCCN(Cc3ccsc3)C[C@H]1CN(CCOC)C2`: -74.6%; for `Cc1cc(C)n(CC2CCCN2C(=O)c2ccc(N(C)C)nn2)n1` (centres undefined): 38.8%; for `COCCCNc1cc(C)nn2cnnc12`: 3.35%. On to `Cc1ccnc(OC[C@@]23CCO[C@@H]2CCN(c2ncc(F)cn2)C3)n1`, for which the INHIBITION is 16.9%. As to `Cc1cnn(CCNCc2ccc(OCc3csc(C)n3)cc2)c1`, the INHIBITION is given as -37.9%.

The values above are taken from ChEMBL document CHEMBL4513216, “Probing the Open Global Health Chemical Diversity Library for Multistage-Active Starting Points for Next-Generation Antimalarials” (ACS Infect Dis, 2020).
